From PubChem
Compounds with a hit are over-represented: about 4% of the library has one in this group of screens.
GRP78 ERSR act: qHTS for Inducers of the Endoplasmic Reticulum Stress Response (ERSR) in Human Glioma: qHTS; U87-MG GRP78 promoter luciferase reporter, 16 h; Potency, µM, for inactives: at the highest dose activation, hits mostly activators; 420,000 tested, 0.02% active; active = well fitted activation curve with a large enough effect; note: potency is the fitted concentration of half-maximal effect; series mostly up to about 76 µM; % of control where 0% means no effect; nearly all actives have a fitted effect of over 35% in size
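ERSR induction read as luciferase luminescence (Bright-Glo, 10 min at room temperature) in stably transfected human U87-MG glioma cells exposed to compounds for 16 h, using GRP78 as sensor.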
TRHR enhancer: qHTS for Small Molecule Agonists and Allosteric Enhancers of Human TRH Receptor: Primary Screen for Enhancers; Thyrotropin-releasing hormone receptor (Homo sapiens), P34981; TRHR cells, fluo-8 calcium fluorescence, EC20 TRH enhancement; enhancement, % at 2 µM; 360,000 tested, 0.66% active; AID 493056, 2011; in the data active = enhancement above about 30%; note: 0% is about no effect
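Enhancer read-out: after compound pinning and an initial kinetic agonist-mode read, an EC20 of TRH (10 nM final) was injected and fluo-8 calcium signal (Ex 480/Em 530) followed at 1 s/cycle for 100 cycles in TRHR-expressing cells.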
D1 agonist: Allosteric Agonists of the Human D1 Dopamine Receptor: qHTS; D(1A) dopamine receptor (Homo sapiens), P21728; HEK293 T-REx D1 cells, calcium flux, agonist mode; activation, % at 2 µM; 360,000 tested, 1% active; note: 0% is about no effect
Target sequence (P21728 whole entry, looked up): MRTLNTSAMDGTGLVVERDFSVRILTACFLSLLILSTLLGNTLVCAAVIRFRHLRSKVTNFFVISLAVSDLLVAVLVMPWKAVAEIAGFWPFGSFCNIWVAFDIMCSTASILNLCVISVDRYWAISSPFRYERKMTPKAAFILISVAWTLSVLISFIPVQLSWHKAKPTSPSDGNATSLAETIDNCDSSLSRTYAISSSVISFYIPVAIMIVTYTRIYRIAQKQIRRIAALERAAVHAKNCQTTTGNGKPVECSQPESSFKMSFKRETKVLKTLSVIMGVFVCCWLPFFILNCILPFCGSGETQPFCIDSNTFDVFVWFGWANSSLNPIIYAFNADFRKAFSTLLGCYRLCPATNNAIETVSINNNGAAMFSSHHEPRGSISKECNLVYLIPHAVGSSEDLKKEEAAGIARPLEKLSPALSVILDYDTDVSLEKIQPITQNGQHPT
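Inducible HEK293 T-REx D1 cells, force-coupled to calcium signalling, were plated at 4000 cells/well with tetracycline and held overnight at 30 C. After no-wash calcium dye loading, compound-evoked calcium rise over 180 s flagged agonists.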
TRHR agonist: qHTS for Small Molecule Agonists and Allosteric Enhancers of Human TRH Receptor: Primary Screen for Agonists | Thyrotropin-releasing hormone receptor (Homo sapiens), P34981 | TRHR cells, calcium flux fluo-8, FDSS agonist mode | activation, % at 2 µM | 360,000 tested, 0.18% active; note: 0% is about no effect
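Steps: seed TRHR cells overnight; add fluo-8 no-wash Ca dye, RT 30 min–1.5 h; record 10 s baseline; pin-transfer compounds; monitor fluorescence 1 cycle/s for the agonist window. Calcium increases flag candidate agonists.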
D1 antagonist: Antagonist of Human D 1 Dopamine Receptor: qHTS; D(1A) dopamine receptor (Homo sapiens), P21728; HEK293 TREx D1 cells, calcium flux, dopamine EC80; active compounds read low; activity change, negative = inhibition, % at 10 µM; 360,000 tested, 3.2% active; in the data active = activity change below about -30%; note: % is set by controls: 0 for no effect and ±100 for the full control effect
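Kinetic fluorescence of a calcium dye serves as the read-out. D1-expressing Hek293 Trex cells, induced overnight at 30 C, are exposed to compound for 180 s before an EC80 dopamine addition, then read 180 s further.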
D1 potentiator: Potentiators of Human D1 Dopamine Receptor: qHTS | HEK293 TREx D1 cells, calcium flux, dopamine EC20 potentiation | D(1A) dopamine receptor (Homo sapiens), P21728 | potentiation, % at 10 µM | 360,000 tested, 0.036% active; in the data active = potentiation above about 30%; note: 0% is about no effect
The depositor's hits bear a star; . = no result shown. Cut-off read from the data, not from the text of the source, unless noted: active = activation above about 30%; inactive = the rest.

SMILES	GRP78 ERSR act	TRHR enhancer	D1 agonist	TRHR agonist	D1 antagonist	D1 potentiator
COC(=O)c1cc(S(=O)(=O)NCC2CCN(Cc3ccc(F)cc3)CC2)c[nH]1	-1%	-7	-1	0	6	-6
COc1cc(NC(=O)CCS(=O)(=O)c2ccc3c(c2)CC(=O)N3C)cc(OC)c1OC	-2%	0	5	0	-77*	-5
CC(=O)NCCN=C(C)c1sc2ccccc2c1O	-2%	2	2	0	6	-7
CCC(=O)OCC(=O)Nc1ncc(C(F)(F)F)cc1Cl	-6%	5	2	1	-23	2
Cn1c(=O)c2c(nc(NCc3ccc4c(c3)OCO4)n2Cc2ccccc2Cl)n(C)c1=O	-2%	-1	1	-1	-81*	0
O=c1[nH]c(N2CCN(c3ccccc3)CC2)nc2c1CCC2	-2%	-3	2	0	-5	1
Cc1ccc(C(=O)N(Cc2nc(-c3ccc(C)cc3)no2)C(C)C)cc1	-6%	3	2	0	7	6
Cc1cc(C(=O)OCC(=O)NCCC(C)C)c2ccccc2n1	-4%	19	10	0	-47*	-4
COc1ccc(OC)c(CCNC(=O)c2ccc(CS(=O)Cc3ccc(Cl)cc3)o2)c1 (configuration not stated)	-6%	-12	4	0	4	11
C#CCOCCOCCOCCNc1nc(N2CCN(C(=O)CCCCCCCCCCNC(=O)[C@H]([C@@H](C)CC)n3cc(CCCCCN)nn3)CC2)nc(N2CCN(C(=O)CCCCCCCCCCNC(=O)[C@@H]([C@H](C)CC)n3cc(CCCCCN)nn3)CC2)n1	.	-2	8	7	28	22
Cc1sc(NC(=O)CSc2nnc(C(C)C)n2C)c(C#N)c1C	-3%	1	3	1	-11	-6
CCCCOC(=O)Cn1c(=O)n(CC(=O)OCCCC)c2ccccc21	3%	-1	1	-1	-8	3
CCCn1nc(C(=O)NCc2ccccn2)c2ccccc2c1=O	-6%	0	2	-1	-39*	-23
O=C(NCc1ccccc1Cl)C1CCN(S(=O)(=O)c2ccc(-n3cnnn3)cc2)CC1	-4%	0	4	1	-22	-14
COCCNC(=O)c1ccc2c(=O)n(CCc3ccccc3)c(SCC(=O)CC(=O)OC)nc2c1	-1%	-3	1	0	-34*	-5
CC(=O)Nc1ccc(Nc2nc(-c3ccccc3)nc3ccccc23)cc1	-7%	-1	1	0	-2	-4
COc1cc(/C=C(\C#N)c2ccccn2)cc(OC)c1O	1%	5	38*	47*	2	-1
CCN(C(=O)C(=O)Nc1ccc2nc3n(c(=O)c2c1)CCCCC3)c1ccc(F)cc1	-3%	4	1	-1	-39*	2
Cc1cc(C)n(-c2ccc(C(F)(F)F)cc2[N+](=O)[O-])n1	-1%	4	0	-1	-2	-1
COc1ccc(/C=C2\SC(=S)N(CC3CCCO3)C2=O)cc1 (configuration not stated)	7%	2	12	1	2	0
O=C(Nc1cc(Cl)cc(Cl)c1)C(NCC1CCCO1)c1ccccc1 (configuration not stated)	-3%	-6	7	0	17	8
Cc1ccccc1NC(=O)CCn1cnc2onc(-c3ccc(F)cc3)c2c1=O	-3%	17	24	-1	-45*	-3
Cc1[nH]c(=O)[nH]c(=O)c1S(=O)(=O)N1CCCC(C(=O)NCCc2ccc(Cl)cc2)C1 (configuration not stated)	-4%	-24	-3	0	-35*	-10
N#CC1(NC(=O)COC(=O)/C=C/c2ccc3ccccc3n2)CCCCC1	-4%	-1	5	-1	-50*	-13
Nc1ccc(Cl)c(S(=O)(=O)Nc2ccc(Cl)cc2)c1	-7%	3	0	0	1	1
SMILES	GRP78 ERSR act	TRHR enhancer	D1 agonist	TRHR agonist	D1 antagonist	D1 potentiator
COc1ccc(NC(=O)COCc2cc(-c3ccc4c(c3)OCO4)on2)cc1	-3%	-4	10	0	-15	-7
O=C(CSc1ncccn1)N/N=C/c1cccc(OC2CSC2)c1	-5%	-4	11	0	-36*	-10
CCC(=O)c1cc(F)ccc1OCC(=O)N1CCN(c2ccc(F)cc2)CC1	-6%	-5	7	0	-34*	-8
Cc1cc(OCC(=O)Nc2cccnc2)c2c(C)c(C)c(=O)oc2c1	-1%	1	3	0	-37*	-20
CCOC(=O)c1ccc2c(c1)N(CC(=O)N1CCCC1)C(=O)C(C)(C)O2	-2%	36*	0	0	-10	0
COc1ccc(CNC(=O)C2=CC(c3ccc(C)cc3)=NS(=O)(=O)N2C)cc1	-1%	10	-1	0	-34*	-19
CCOC(=O)c1c(C)[nH]c(C)c1S(=O)(=O)N1CCCC(C(=O)N2CCN(c3cccc(Cl)c3)CC2)C1 (configuration not stated)	-4%	-1	1	-1	5	-3
O=C1/C(=C/c2ccccc2)Oc2ccccc21	-4%	.	.	.	.	.
COc1ccc(CCNC(=O)C(=O)Nc2ccc(C)c(C)c2)cc1	2%	32*	-1	-1	-16	-1
COc1ccccc1CNC(=O)c1ccc(CS(=O)(=O)c2ccccc2OC)o1	-2%	-1	3	0	-89*	-7
CC(=O)Nc1ccc(S(=O)(=O)NCCC(=O)OC(C)C(=O)c2ccc(C)cc2)cc1 (configuration not stated)	2%	-4	7	0	-4	0
CCN(CC)S(=O)(=O)c1cc(NC(=S)NC(=O)C2CCCC2)ccc1C	-1%	.	.	.	.	.
CC(Oc1ccc(Br)cc1Cl)C(=O)Nc1ccncc1 (configuration not stated)	-4%	-26	15	0	-35*	-6
COc1ccc(-c2cc(C(=O)Nc3cc(OC)cc(C(=O)Nc4cccc(C(F)(F)F)c4)c3)[nH]n2)cc1	3%	-5	10	1	-31*	-4
CCCCc1c(C)[nH]c(C(=O)OCC)c1C	-2%	7	2	-1	20	3
